HT1080-NT tox – kills 2HG-producing HT-1080-NT fibrosarcoma cells | HT-1080-NT fibrosarcoma viability, CellTiter-Glo ATP luminescence, 48 h | Potency, µM (top dose mostly 46.1 µM), inactives show at the highest dose activity, negative = less viability, most hits filed as cytotoxic | 360,000 compounds, 1.6% hits;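 further: NT is the 2HG producing partner of a matched IDH1 knockdown line; potency means the concentration at half of the fitted maximal effect; 0% = DMSO-treated cells and -100% = media-only wells without cells; nearly all actives have a fitted effect of over 55% in size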
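Luminescent CellTiter-Glo readout after 48 hours of compound exposure at 37 degrees C defined viability of HT-1080-NT cells. Activity was normalized to DMSO wells and cell-free media wells; concentration-response curves were fitted and assigned curve classes.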
DT40 TDP1 CPT – DT40-hTDP1 cell growth loss with CPT; chicken DT40 Tdp1-/-;hTDP1 cells + 20 nM CPT, ATP luminescence, 48 h; Potency, µM (titrated, usually from 46.2 µM), inactives show at the top dose activity change, negative = growth inhibition, actives largely listed as inhibitors; 420,000 compounds, 12% hits; AID 686979; further: potency means the concentration at half of the fitted maximal effect; nearly all actives have a fitted effect of over 55% in size
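Chicken DT40 Tdp1-/- cells complemented with human TDP1, 400 cells/well, exposed to compounds plus 20 nM camptothecin for at least 48 h at 37 C; viability read as ATP content by CellTiter-Glo luminescence.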
IL1B secr inh – inhibitors of inflammasome signaling (IL-1 beta secretion). THP-1 LPS/ATP IL-1B secretion, AlphaLISA, 16 h; active compounds read low. activity change, % at 57.5 µM. 360,000 compounds, 4.7% hits; in the data active means activity change below about -50%; inconclusive means mostly about -30% to -49%
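THP-1 cells pretreated 1 hr with compounds (up to 57.5 uM final), then stimulated with LPS (250 ng/mL final) plus ATP (1.25 mM final); secreted IL-1B measured by AlphaLISA after 16 hr, decreased signal indicating inhibition.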
HT1080 IDH1KD tx – toxicity to HT-1080 IDH1 knockdown cells (counter line); HT-1080 IDH1 knockdown viability, ATP luminescence, 48 h; 360,000 compounds, 2% hits; Potency, µM (doses to about 46.1 µM), for the others: at the highest dose activity, negative = toxicity, usual class: cytotoxic;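 further: potency means the concentration at half of the fitted maximal effect; 0% = DMSO wells and -100% = cell-free medium wells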
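% activity derives from luminescence (CellTiter-Glo), normalised to DMSO and no-cell wells. HT-1080-IDH1KD cells, 750/well, had 48 h compound exposure at 37 °C.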
DT40 TDP1 no CPT – qHTS for Inhibitors of human tyrosyl-DNA phosphodiesterase 1 (TDP1): qHTS in cells in absence of CPT; DT40 Tdp1-/- hTDP1 cells, no CPT, ATP luminescence, 48 h; Potency, µM (doses to about 46.2 µM), without a hit: at the top dose activity change, negative = growth inhibition, actives largely listed as inhibitors; 420,000 compounds, 15% hits; AID 686978, 2013; further: potency means the concentration at half of the fitted maximal effect; nearly all actives have a fitted effect of over 55% in size
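Chicken DT40 Tdp1-/- cells stably complemented with human TDP1 were seeded at 400 cells/well with DMSO in place of 20 nM camptothecin. After compound pinning, cells grew at least 48 hr at 37 °C; viability read by CellTiter-Glo luminescence.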
ELG1 DNA repair – ELG1-dependent DNA repair inhibition. HEK293T ELG1-luciferase reporter, luminescence, 16 h; DNA damage induced by 5-fluorouridine. Potency, µM (doses to about 46.1 µM), inactives show at the highest dose activity change, negative = inhibition, actives largely listed as inhibitors. 330,000 compounds, 2.3% hits. AID 504467; further: potency means the concentration at half of the fitted maximal effect; nearly all actives have a fitted effect of over 55% in size
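HEK293T cells expressing luciferase-tagged ELG1 (2,000/well) received 5-Fluorouridine plus compound or DMSO for 16 hr at 37 °C. Luciferase was read by ONE-Glo luminescence after 30 min at room temperature.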
* marks the source's active call; other numbers are inactive results; i = inactive; ? = inconclusive; . = not tested or not shown. In the library only some 19% were active in any assay of this set; here they are far more common. Unless noted, the call rests on the fitted dose curve; in most records, active means well fitted curve in the direction sought with a large enough effect; inconclusive means small, poorly fitted or top-dose-only effect, or another doubt; inactive means no such curve, though single readings can be large; an effect the other way counts as inactive or inconclusive. Unless noted, on the % scale 0 is the no-effect control and ±100 the full control effect.

SMILES	HT1080-NT tox	DT40 TDP1 CPT	IL1B secr inh	HT1080 IDH1KD tx	DT40 TDP1 no CPT	ELG1 DNA repair
C=CCSc1nc(N)c(C(=O)Nc2ccccc2)cc1C#N	-3%	-22%	-1	-17%	-20%	-2%
COc1ccc(NC(=O)C2CCCN2C(=O)Oc2ccccc2)cc1 (configuration not stated)	16%	11%	7	18%	-1%	14%
CCCCCCNC(=O)C(C#N)c1nc2ccccc2nc1N1CCOCC1 (configuration not stated)	1%	?	-3	1%	-16%	-1%
Cc1nc2cnc(N3CCOCC3)nc2n(Cc2cccs2)c1=O	.	-12%	.	.	-12%	.
CC(C)C1C(=O)N(Cc2cn(CCC3OCCO3)nn2)CCS(=O)(=O)N1Cc1ccc(-c2ccc(F)cc2)cc1 (configuration not stated)	-18%	?	-4	-22%	?	.
C/C(=N\Nc1cc(N2CCOCC2)ncn1)c1cccc([N+](=O)[O-])c1	5%	?	-21	13%	16µM*	-13%
O=C(O)COc1ccc(/C=C/C(=O)c2ccc3ccccc3c2)cc1	?	15%	-99*	?	0%	0%
Cc1noc(C)c1C(=O)N1CCC2(CC1)CN(c1ccccn1)C2	.	4%	.	.	-3%	.
Cc1ccc(CNC(=O)C2CCN(S(=O)(=O)c3cn(C)cn3)CC2)cc1	.	-10%	.	.	-16%	.
O=C(NC1CCCC1)C(c1ccco1)N(C(=O)c1ccco1)c1ccccc1 (configuration not stated)	-2%	2%	-6	-11%	15µM*	0%
CS(=O)(=O)Nc1cc(C(=O)N2CCNC(=O)C2)c2c(c1)ncn2CCc1ccccc1	.	1%	.	.	-15%	.
Nc1ccc(N2CCCCC2)c2nonc12	?	26µM*	9	-12%	16µM*	2%
CCOC(=O)C(C)N1C(=O)S/C(=C/c2ccc3c(c2)n(C)c(=O)n3C)C1=O (configuration not stated)	6%	?	-27	4%	?	3%
O=C(Nc1cnn(C23CC4CC(CC(C4)C2)C3)c1)c1cc(-c2ccccc2)on1	5%	23µM*	-16	?	21µM*	-13%
C=CCC[C@@H](Cc1ccc(F)cc1)C(=O)OC[C@@H](Cc1c[nH]c2ccccc12)NC(=O)[C@@H](CC=C)CC(=O)N[C@H](CO)Cc1ccccc1	-20%	?	-7	-1%	?	-8%
Cc1ccc(-n2nc3c(N4CCC(C(=O)N5CCCCCC5)CC4)nnc(C)c3c2C)cc1	-1%	7.3µM*	-9	-10%	5.8µM*	-48%
CN1C(=S)SC(/[N+]([O-])=C/c2ccc(Cl)cc2)C1(C)C (configuration not stated)	26%	-2%	16	9%	-5%	4%
c1ccc2c(c1)Nc1nccnc1S2	0%	?	9	11%	-25%	24%
Cc1cccc(NC(=O)CSc2nc(-c3cccs3)cc(C(F)(F)F)c2C#N)c1	.	-15%	.	.	-14%	.
COc1cccc2oc3cc(C#Cc4ccccn4)ccc3c(=O)c12	20%	?	-55*	20%	?	?
CCOc1ccc(CCNC(=O)COc2cc(=O)n(C)c3ccccc23)cc1OCC	2%	0%	-9	0%	-23%	?
CNC(=O)C[C@H]1C(=O)N(c2ccccc2)C[C@@H]1CSC	-2%	27%	-14	2%	-10%	.
CC(C)(C)c1csc(NC(=O)c2ccccc2O)n1	?	-23%	-83*	?	?	?
C=CCN(CC=C)C(=O)c1ccc2nc(Cc3ccc(OC)c(OC)c3)oc2c1	-25%	?	?	?	4.6µM*	?
Cc1ccc(S(=O)(=O)N2CCCCC2)cc1C(=O)N(C)CC(=O)Nc1ccc(Cl)c(C(F)(F)F)c1	10%	?	-56*	3%	?	?
SMILES	HT1080-NT tox	DT40 TDP1 CPT	IL1B secr inh	HT1080 IDH1KD tx	DT40 TDP1 no CPT	ELG1 DNA repair
Cc1cc(C(=O)Nc2cccc(S(=O)(=O)N3CCOCC3)c2)c2ccccc2n1	-3%	?	23	0%	23µM*	?
COC(=O)c1ccc(C2/C(=C(/O)c3ccc4c(c3)CC(C)O4)C(=O)C(=O)N2Cc2ccncc2)cc1 (configuration not stated)	18%	-19%	6	-8%	28%	13%
O=C(COc1ccc(Cl)cc1Br)N1CCN(S(=O)(=O)c2ccccc2)CC1	-3%	?	?	-7%	?	?
COc1cc(/C=C(\C#N)C(=O)c2c(C)[nH]c3ccccc23)cc(OC)c1OC	4%	11%	-5	0%	?	?
Cc1cccc(NC(=O)c2ccc3c(c2)C(=O)N(c2ccccc2C)C3=O)n1	-4%	-2%	-4	15%	0%	2%
COc1ccc(CCC(=O)Nc2ccc(N3CCOCC3)c(S(=O)(=O)Nc3ccc(OC)cc3)c2)cc1	-15%	?	0	-7%	?	.
N#Cc1c2c(c(NCc3ccco3)n3c1nc1ccccc13)CCC2	2%	-59%	55	7%	21µM*	?
c1ccc(-c2cc3nc(NCc4cccs4)nc(NCc4ccc5occc5c4)c3s2)cc1	16µM*	?	-89*	18µM*	?	.
Cn1cccc1C(=O)N1CCC2(CCCN(c3ncccn3)C2)CC1	.	?	.	.	0.65µM*	.
C/C(=N\Nc1ccc([N+](=O)[O-])cc1)c1cccc(N)c1	-4%	?	-29	-4%	21µM*	8%
CC(C)C(CCNC1CCN(C)CC1)c1ccc(Cl)cc1 (configuration not stated)	?	4.6µM*	-52*	?	3.3µM*	23µM*
